SMILES strings stand for the structures. Screen size: about 360,000 compounds; about 25,000 (6.9%) were called active. Another 9% or so got no clear call; they are omitted. Shown is part of a subset that was picked to be rich in actives. Unmarked numbers belong to inactive results. Calls come from the whole dose curve; as a rule, active = well fitted inhibition curve with a large enough effect; inconclusive = small, poorly fitted or top-dose-only effect; inactive = flat fitted curve, though single readings scatter.

Here are results for 51 molecules from PubChem BioAssay AID588342 (National Center for Advancing Translational Sciences (NCATS), 2011).
Potency is the fitted concentration of half-maximal effect.

The target of the test is Luciferin 4-monooxygenase (Photinus pyralis) (UniProt P08659). Description: qHTS profiling assay for firefly luciferase inhibitor/activator using purifed enzyme and Km concentrations of substrates (counterscreen for miR-21 project).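 For activity change, negative = inhibition: plate controls were vehicle for no effect and reference inhibitor for full effect.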 Note: nearly all actives have a fitted effect of over 55% in size. Conditions: purified FLuc, luminescence inhibition; series mostly up to 57.5 µM; activity change, negative = inhibition: at the top concentration. In outline: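 Purified P. pyralis luciferase, 10 nM final, with Km-level 10 uM D-luciferin and 10 uM ATP in 50 mM Tris acetate pH 7.5, 10 mM Mg acetate, 0.01% Tween-20, 0.05% BSA; 6-point qHTS titration about 60 µM downward; luminescence read.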
Chain of Luciferin 4-monooxygenase (Photinus pyralis) (P08659 whole entry, looked up): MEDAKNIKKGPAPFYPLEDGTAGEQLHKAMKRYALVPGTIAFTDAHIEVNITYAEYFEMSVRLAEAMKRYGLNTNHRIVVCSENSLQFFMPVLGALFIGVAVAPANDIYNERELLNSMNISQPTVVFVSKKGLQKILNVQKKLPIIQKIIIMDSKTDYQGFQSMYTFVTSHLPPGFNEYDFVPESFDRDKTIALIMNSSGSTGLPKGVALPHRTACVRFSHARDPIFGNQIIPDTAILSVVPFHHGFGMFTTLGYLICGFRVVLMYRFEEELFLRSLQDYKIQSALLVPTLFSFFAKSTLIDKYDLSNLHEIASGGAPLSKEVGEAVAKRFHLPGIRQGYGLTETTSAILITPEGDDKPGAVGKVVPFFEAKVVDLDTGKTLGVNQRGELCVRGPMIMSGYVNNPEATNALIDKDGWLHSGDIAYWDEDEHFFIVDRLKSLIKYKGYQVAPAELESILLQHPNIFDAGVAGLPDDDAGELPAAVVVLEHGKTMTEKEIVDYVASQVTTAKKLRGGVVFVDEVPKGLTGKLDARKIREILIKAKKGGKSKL
On to `Cc1ccc(Sc2cc(C(=O)c3ccccc3C(=O)O)ccc2[N+](=O)[O-])cc1`, for which the “activity change, negative = inhibition” value is 1.6%. For `O=C(CN1C(=O)/C(=C\c2ccccc2F)SC1=S)Nc1nc2ccccc2s1`, the “activity change, negative = inhibition” value is -14.1%. For `COCCn1c(C)cc(C(=O)CSc2nnc(C3CC3)n2C2CC2)c1C`, the Potency is 19 µM (active). Take `O=C(c1ccc(Cl)s1)N(Cc1nnc(-c2ccccc2Cl)o1)C1CC1`: the Potency was 19 µM (active).

Consider `CN(C(=O)CSc1nc(C2CC2)nc2ccccc12)c1nc(-c2ccccc2)cs1`, for which the “activity change, negative = inhibition” value was 1.2%.

`CCC(CC)c1nn2cc(-c3ccccc3)nc2s1`: the Potency is 0.269 µM (active).

As to `Cc1nn(CC(=O)Nc2ccc3c(c2)nc(CN2CCCCC2)n3C)c(=O)c2ccccc12`, the “activity change, negative = inhibition” value was 3.59%. On the same count and under the same terms, for `COc1ccc2oc(=O)c(-c3cn4c(n3)sc3cc(OC)ccc34)cc2c1` the value was -17.1%; for `O=[N+]([O-])c1cccc(C2=NCCS2)c1`, -8.97%; for `O=C(CCSCc1ccccc1F)N1CCN(c2ccc(Cl)cc2)CC1`, -10.8%.

Turning to `COc1ccc(CCC(=O)N2CCN(S(=O)(=O)c3ccc(OC)cc3)CC2)cc1`, the “activity change, negative = inhibition” value was 0.133%. For the molecule `O=C(/C=C/c1ccco1)NC(=S)Nc1ccccc1Br`, the “activity change, negative = inhibition” value was -9.89%. Take `CC(=O)Nc1cccc(C(=O)OCC(=O)c2ccc3c(c2)OCO3)c1`: the Potency was 0.135 µM (active). Regarding `CCCCCn1c(=O)[nH]c2cc(C(=O)NCCN(C)CCCC)ccc2c1=O`, the “activity change, negative = inhibition” value was 0.508%. As for `CCN(CC(=O)Nc1ccccc1OC)C(=O)CC1CC2CCC1C2` (stereo unspecified), the “activity change, negative = inhibition” value was -0.227%. Take `COc1ccc(C(=O)OCC(=O)c2ccc(Cl)s2)c(OC)c1OC`: the Potency was 21.3 µM (active). For `CC(=O)c1ccc(N2CCN(C(=O)CCc3ccccc3)CC2)cc1`, the “activity change, negative = inhibition” value was -8.99%.

Regarding `O=[N+]([O-])/C=C/c1ccc2c(ccn2Cc2ccccc2)c1`, the Potency was 13.5 µM (active). `COC(=O)c1sc(-c2ccc(C(C)(C)C)cc2)cc1NC(=O)/C=C/C(=O)O`: the Potency was 1.51 µM (active).

For `CCc1noc(C)c1C(=O)Nc1nc(-c2ccccc2)cs1`, the Potency was 19 µM (active).

As to `COc1ccc(-c2cc(C(F)(F)F)nc(NCc3cccnc3)n2)cc1`, the “activity change, negative = inhibition” value was 2.9%. Regarding `COc1ccc(-c2c(C)nn3c(N4CCC(C(=O)NCCC(C)C)CC4)cc(C)nc23)cc1OC`, the “activity change, negative = inhibition” value is 0.887%. Still for that read-out and setting: under `COc1cccc(C(=O)NC(=O)Nc2ccc(-c3cc(C(F)(F)F)nn3-c3ccccc3)cc2)c1` stands -3.37%.

As to `O=C(Nc1ccccc1)c1cc2ccccc2[nH]1`, the Potency is 9.53 µM (active). In the case of `Cc1ccc2nc(COc3cccc(NC(=O)Nc4ccc(C)c(Cl)c4)c3)cc(=O)n2c1`, the “activity change, negative = inhibition” value is -15.5%. Consider `CCOc1ccc(NC(=O)Cn2c(C)ccc(C#N)c2=O)cc1`, for which the “activity change, negative = inhibition” value is -4.3%.

Turning to `COc1cccc(C(=O)NCc2ccc3c(c2)CCN3C(=O)c2ccncc2)c1`, the “activity change, negative = inhibition” value is 1.74%. `NC(=O)CSc1nnc(NC(=O)c2ccc(Br)o2)s1`: the Potency is 16.9 µM (active). `Cn1cc(S(=O)(=O)N2CCCCCC2)cc1C(=O)N1CCN(c2ccc(F)cc2)CC1`: the “activity change, negative = inhibition” value was -14.1%. Same read-out and setting: under `O=c1c2ccccc2ccc2ccc(P(=O)(O)O)cc12` stands 2.5%. With `CSc1ncc(Cl)c(C(=O)Nc2ccc(S(=O)(=O)N3CCCC(C)C3)cc2)n1` (stereo unspecified), the “activity change, negative = inhibition” value was 5.6%.

On to `CC(C)NS(=O)(=O)c1ccc(NC(=O)c2cccnc2)cc1`, for which the “activity change, negative = inhibition” value is -0.0382%. Still for that read-out and setting: under `CCN(C(=O)CSc1nnc(-c2ccc(OC(F)F)cc2)n1N)C1CCS(=O)(=O)C1` (stereo unspecified) stands -1.63%. On to `CCOc1ccc(-c2cc3nc(C4CCN(C(=O)OC(C)(C)C)CC4)c(C(=O)Nc4ccc(C(=O)OC)cc4)cn3n2)cc1`, for which the “activity change, negative = inhibition” value is -8.05%. On to `CCc1cc2c(cc3c(=O)n(CC(=O)NCc4cccc(Cl)c4)nc(CC)n32)s1`, for which the “activity change, negative = inhibition” value is -3.11%. On to `CCC(=O)Nc1ccc2nn(-c3ccc(F)cc3)nc2c1`, for which the Potency was 1.35 µM (active). In the case of `CO/N=C/c1cn(-c2ccc(Cl)cc2)nn1`, the “activity change, negative = inhibition” value is -24.2%. Consider `Cc1ccc2c(c1)c1c(c(=O)n(-c3ccccc3)c(=O)n1CC(=O)c1ccc(Cl)cc1)n2C`, for which the “activity change, negative = inhibition” value is -3.33%. Regarding `Cc1csc(SCC(=O)Nc2sccc2C#N)n1`, the Potency is 2.13 µM (active). Regarding `CCC(C)Nc1oc(-c2ccc(COc3ccc(Cl)cc3)o2)nc1C#N` (stereo unspecified), the “activity change, negative = inhibition” value is 0.311%. Consider `Cc1cc(C)cc(NC(=S)NCCc2c[nH]c3ccccc23)c1`, for which the “activity change, negative = inhibition” value was -0.441%.

For the molecule `CC(=O)c1cccc(NC(=O)C2CCN(C(=O)c3ccccc3Cl)CC2)c1`, the “activity change, negative = inhibition” value was 2.84%. With `COc1cc(/C=C(/NC(=O)c2ccccc2)C(=O)Nc2cccc(O)c2)c([N+](=O)[O-])cc1OC`, the “activity change, negative = inhibition” value was 0.805%.

Take `CC(C)N(Cc1nnc(-c2ccccc2Br)o1)C(=O)c1cc(Cl)nc2ccccc12`: the “activity change, negative = inhibition” value was 4.54%.

For `O=C(NCc1ccccc1)C1CCN(S(=O)(=O)c2ccc3[nH]c(=O)ccc3c2)CC1`, the “activity change, negative = inhibition” value is 2.76%. Turning to `CC1(C)O[C@@H]2[C@H](O1)[C@@H](COS(=O)(=O)O)O[C@H]2n1ccc(=O)[nH]c1=O`, the “activity change, negative = inhibition” value is 3.4%. On to `CCOc1ccc(NC(=S)N2CCC(NC(=O)c3ccccc3)CC2)cc1`, for which the “activity change, negative = inhibition” value is 0.225%. On to `Cc1cc(N/N=C\c2ccc(Br)cc2)nc(-n2nc(C)cc2C)n1`, for which the “activity change, negative = inhibition” value is -0.864%. As to `O=C(COc1ccc(Cl)cc1)Nc1ccc2oc(=O)ccc2c1`, the “activity change, negative = inhibition” value was 0.477%.

With `CC(C)CNS(=O)(=O)c1ccc(C(=O)Nc2ccc3c(c2)OCO3)cc1`, the “activity change, negative = inhibition” value was 0.691%. For `NS(=O)(=O)c1cc(C(=O)NCCOc2ccccc2)c(Cl)cc1Cl`, the “activity change, negative = inhibition” value was -0.907%.
